This passage reports INHIBITION results from ChEMBL document CHEMBL4513216, “Probing the Open Global Health Chemical Diversity Library for Multistage-Active Starting Points for Next-Generation Antimalarials” (ACS Infect Dis, 2020).

The whole screen tested about 69,000 compounds, of which about 8,600 (12%) showed an effect of 50% or more. The list comes from a sample in which strong results are over-represented; it also holds similar structures and randomly drawn compounds.

This assay concerns Plasmodium berghei. Briefly: Screen against P. berghei liver stage (PbLuc), transformed with Luciferase, at 10uM. It is filed as functional, HepG2. The conditions noted are these: tested at 10 uM.
Regarding `O=C(c1ccncc1)N1C[C@@H](OCc2cccnc2)[C@H]2OCCC[C@H]21`, the INHIBITION is 10.6%.

Turning to `CNCCc1nc2cc(F)ccc2[nH]1`, the INHIBITION is -2.37%.

Regarding `CC(C)OCCCNS(=O)(=O)c1ccc2c(c1)NC(=O)C(C)O2` (stereo unspecified), the INHIBITION is listed as -4.87%.

With `Cc1[nH]c(=O)[nH]c(=O)c1CN1CCCC(CCc2c(F)cccc2F)C1` (stereo unspecified), the INHIBITION was found to be 6.8%.

In the case of `Cc1cc(S(=O)(=O)Nc2onc(C)c2C)c(C)s1`, the INHIBITION was 4.1%.

Take `O=C(O)C1(n2ccc(-c3ccco3)n2)CCN(Cc2ccsc2)CC1`: the INHIBITION is -14.3%.

For the compound `Cn1nc2c(c1NC(=O)c1ccc(C3CCCN3C3CCC3)s1)CCC2` (stereo unspecified), the INHIBITION is reported as 15.4%.

Consider `CC(C(=O)Nc1ccc(N2CCOCC2)nc1)n1cncn1` (stereo unspecified), for which the INHIBITION was 53%.

On to `Cc1cc(F)ccc1S(=O)(=O)NCc1[nH]ncc1Br`, for which the INHIBITION is listed as -3.14%.

In the case of `O=C1COc2cc(C(=O)NCc3ccc(Cl)s3)ccc2N1`, the INHIBITION is listed as 16.8%.

Consider `COc1ccc(CNc2cc3[nH]c(O)nc3cc2C)cc1`, for which the INHIBITION is 29.1%.

For `COC(=O)C(C)N(Cc1cc(C)on1)C1CC1` (stereo unspecified), the INHIBITION was determined as 52.2%.

Turning to `Cc1ccc(N(C)S(=O)(=O)c2cc(C(=O)O)cs2)cc1`, the INHIBITION is reported as 52.5%.

For the compound `CS(=O)(=O)N1CCc2c(nnn2CC2CC2)C1COCC1CC1` (stereo unspecified), the INHIBITION is 58.5%.

For the compound `Cn1cc(C(=O)NC[C@@H]2OC[C@H]3CN(S(C)(=O)=O)CC[C@H]32)cn1`, the INHIBITION was determined as 18.5%.

On to `O=c1[nH]c(-c2cccnc2)nc2c1CCN(S(=O)(=O)N1CCCC1)C2`, for which the INHIBITION was 23.6%.

As to `Fc1cccc(CN2CCC(c3noc(-c4cnccn4)n3)CC2)c1F`, the INHIBITION stood at -11.4%.

Consider `CCN1Cc2cc(F)ccc2N(CC(O)C(F)(F)F)CCC1=O` (stereo unspecified), for which the INHIBITION is 47.2%.

Consider `CCN1CC[C@@]2(C(=O)N3CCOCC3)CCN(C(=O)NC)CC[C@@H]12`, for which the INHIBITION is -19.6%.

Turning to `Cn1cccc1CN1CCC2(CCCN(C(=O)c3cnccn3)C2)C1` (stereo unspecified), the INHIBITION is given as 2.01%.

As for `Cc1cc(NC(=O)NCc2cccnc2OC2CCCC2)n(C)n1`, the INHIBITION is on record as 50.3%.

As to `Cc1cnn(CC2CN(CC(=O)N(C)c3nccs3)CCO2)c1` (stereo unspecified), the INHIBITION came to 11.8%.

On to `CC(C)NC(=O)N1CCc2onc(C(=O)Nc3cccnc3)c2C1`, for which the INHIBITION is recorded as -11%.

As to `CC(C)OCCN1CCC(Nc2ncc(Br)cn2)CC1`, the INHIBITION is 28.7%.

Consider `CC(=O)N1CCCC(c2ccc(Cc3ccccc3)cn2)C1` (stereo unspecified), for which the INHIBITION is recorded as 37.6%.

As to `COCc1nc(C(=O)N2CCCC(n3ccnc3C(C)C)C2)cs1` (stereo unspecified), the INHIBITION was 19.5%.

Take `O=c1[nH]c2cn(-c3ccc(Cl)cc3)c(=O)n2[nH]1`: the INHIBITION stood at -20.6%.

As for `Nc1nc(Sc2cccs2)cc(N2CC[C@H](CO)[C@H](O)C2)n1`, the INHIBITION is -28%.

On to `CC(C)c1nc(C2CCCN2Cc2nccn2CC(F)(F)F)no1` (stereo unspecified), for which the INHIBITION was found to be 26.4%.

In the case of `Cc1ccc(NC(=O)Nc2cnc(N3CCN(C)CC3)nc2)c(Cl)c1`, the INHIBITION was 57.6%.

In the case of `COCCS(=O)(=O)N(Cc1cscn1)c1ccccc1`, the INHIBITION stood at 22.8%.

For the compound `Cc1ccc(C(NCC(=O)N2CCNC(=O)C2)c2ccccc2)cc1` (stereo unspecified), the INHIBITION is 29.4%.

`Cc1nc(CN2C[C@@H]3COC[C@]3(COCC(=O)N(C)C)C2)cs1`: the INHIBITION is given as 43.1%.

Turning to `O=C(NCCNS(=O)(=O)c1ccc(C(F)(F)F)cc1)c1ccoc1`, the INHIBITION turned out to be 0.266%.

Regarding `CN1CC2(CCC(C(=O)O)CC2)Oc2ccccc2C1=O` (stereo unspecified), the INHIBITION is recorded as -4.35%.

Regarding `Cc1cc(C(F)(F)F)nc(CCNc2nc(C)nc3c2cnn3C)n1`, the INHIBITION was 15.3%.

For `Cc1cc(SC(C)(C)C)ccc1NCC(=O)NC(N)=O`, the INHIBITION was 32%.

Consider `CCC(O)CN1CCN(C(=O)CCc2c(C)noc2Cl)CC1` (stereo unspecified), for which the INHIBITION is recorded as 25.1%.

Take `COc1c(CNCc2cccc(C(=O)N(C)C)c2)c(C)nn1C`: the INHIBITION is on record as -29.8%.

`O=C1CC2(CCN(C(=O)c3ccccn3)CC2)Oc2c(Cl)cc(Cl)cc21`: the INHIBITION was 4.57%.

On to `CN(CCNC(=O)N1CCN(Cc2ccon2)CC1)C1CCCC1`, for which the INHIBITION is recorded as -6.02%.

Regarding `CC(c1nc(C2CC2)no1)N1CCN(Cc2ccc(C#N)cc2)CC1` (stereo unspecified), the INHIBITION is 57%.

Regarding `CC(C)CC(=O)N1CCC(c2nnc3n2CCCCC3)CC1`, the INHIBITION amounted to -16.5%.

As for `NC(=O)NC(=O)CCN1CCN(CC2CC2)c2ccccc21`, the INHIBITION is 62.4%.

As for `Cc1cccc(CN2CCc3ncnc(NC4CCC4)c3CC2)n1`, the INHIBITION was -24.8%.

With `CNc1nc(C)c(C(=O)N2CCCCC2CCN2CCOCC2)s1` (stereo unspecified), the INHIBITION was determined as 13.6%.

Turning to `Cc1nnc(C2CCN(c3ccccc3)CC2)o1`, the INHIBITION came out at 16.5%.

In the case of `Cn1nc(C(=O)NCc2ccccn2)c2c1CCS(=O)(=O)C2`, the INHIBITION is listed as -45%.

Turning to `CN(C(=O)NCc1nccn1Cc1ccccc1)C1CC1`, the INHIBITION was found to be 46.4%.

Regarding `Cc1ncc2c(n1)CN(Cc1nc(-c3ccsc3)oc1C)CC2`, the INHIBITION came out at -4.92%.

For `Cc1ccc(-c2nc(CN3CCN(CC(=O)N(C)C)CC3)cs2)o1`, the INHIBITION was 15.3%.

Turning to `Cc1cc(C(=O)N2CCCC2CN2CCCC2)no1` (stereo unspecified), the INHIBITION amounted to 61.1%.

As for `COc1cccc(Cn2ncnc2CCC(C)N2CCN(C)CC2)c1` (stereo unspecified), the INHIBITION stood at 72%.

In the case of `COCCN1CCCN(C(=O)c2oc(C)nc2C)CC1`, the INHIBITION was 33.4%.

On to `Cc1nc(CN(C)C2CCN(Cc3nc4ccccc4s3)C2)no1` (stereo unspecified), for which the INHIBITION amounted to 60%.

`COc1cc(C2c3c(n[nH]c3C)N=C3COC(=O)C32)cc2c1OCO2` (stereo unspecified): the INHIBITION was 58.1%.

Turning to `CN(C)c1nccc(-c2cnc(N(C)C)[nH]c2=O)n1`, the INHIBITION worked out at 13%.

As to `Cn1ccnc1CN1CCC2(CC(=O)N(c3cccc(F)c3)C2)C1` (stereo unspecified), the INHIBITION is on record as 25.3%.

Regarding `COc1cc(C(C)=O)ccc1OC12CCCN(CC1)C2` (stereo unspecified), the INHIBITION was 47.7%.

In the case of `Cc1nc(CN2CCN(C(C)c3nc(C4CC4)no3)CC2)oc1C` (stereo unspecified), the INHIBITION is given as 4.75%.

For `O=C(CNCCn1cccn1)NCC1(c2ccccc2)CCOCC1`, the INHIBITION was found to be 25.4%.

Consider `COc1ccc(-c2nnc(C(C)N3CCOC(C)(C)C3)o2)cc1` (stereo unspecified), for which the INHIBITION amounted to 21.6%.

Take `COc1ccc(CN2CCCC2)cc1Oc1ccc2c(c1)CC(CN)O2` (stereo unspecified): the INHIBITION is -27%.

For `CC(=O)N1CCCC1c1nc(C)cc(-c2ccc(F)cc2)n1` (stereo unspecified), the INHIBITION is on record as 48.4%.

On to `Cc1noc([C@H]2C[C@@H]3CCN(CC4CCOCC4)C[C@H]3O2)n1`, for which the INHIBITION is 27.7%.

`CO[C@@H]1CC[C@H]2[C@H]1OCCN2Cc1ccc(F)c(F)c1`: the INHIBITION was determined as -8.28%.

With `CN(Cc1ccco1)c1ccc(C(=O)NCCCc2ccccn2)cn1`, the INHIBITION amounted to 58.2%.

Turning to `CCN(C)C[C@@H]1CN(C(=O)NC2CCCCC2)C[C@@H]1CO`, the INHIBITION is listed as 24.5%.

For `CC(C)c1cc(N(C)Cc2cc(C3CC3)on2)n2nccc2n1`, the INHIBITION is given as 32.5%.

`O=c1c2c[nH]c(N3CCCC3)nc-2cn1CCc1ccc(Cl)cc1`: the INHIBITION is recorded as 15.1%.

As to `CCC[C@H]1CN(S(=O)(=O)c2ccc(CC)s2)C[C@@H]1N`, the INHIBITION was 52.2%.
